TDP1 cell noCPT: qHTS for Inhibitors of human tyrosyl-DNA phosphodiesterase 1 (TDP1): qHTS in cells in absence of CPT | DT40 Tdp1-/- hTDP1 cells, no CPT, ATP luminescence, 48 h | Potency, µM (top dose mostly 46.2 µM), for inactives: at the highest dose activity change, negative = growth inhibition, usual class: inhibitors | actives 15% (n = 420,000); note: potency is the fitted concentration of half-maximal effect; nearly all actives have a fitted effect of over 55% in size
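Cells were dispensed at 400 per well, compounds added by pin tool, plates incubated ≥48 hr at 37 °C, then CellTiter-Glo added for 30 min at room temperature before luminescence reading. Line: DT40 Tdp1-/- complemented with hTDP1; camptothecin omitted.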
IL1B secr inh: inhibitors of inflammasome signaling (IL-1 beta secretion). THP-1 LPS/ATP IL-1B secretion, AlphaLISA, 16 h; hits give low values. activity change, % at 57.5 µM. actives 4.7% (n = 360,000). AID 743279; in the data active = activity change below about -50%; inconclusive = mostly about -30% to -49%
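Secreted IL-1B measured by AlphaLISA bead assay after 16 h compound exposure of THP-1 cells; compounds (final up to 57.5 uM) added 1 h before LPS (250 ng/mL) and ATP (1.25 mM) stimulation; lower signal means less secretion.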
HT1080 IDH1KD tx: toxicity to HT-1080 IDH1 knockdown cells (counter line); actives 2% (n = 360,000); HT-1080 IDH1 knockdown viability, ATP luminescence, 48 h; Potency, µM (top dose mostly 46.1 µM), without a hit: at the top dose activity, negative = toxicity, most hits filed as cytotoxic;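 note: potency is the fitted concentration of half-maximal effect; 0% = DMSO wells and -100% = cell-free medium wells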
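In this qHTS, HT-1080 cells depleted of IDH1 are exposed for 48 h at 37 °C to compound titrations. Toxicity is scored from CellTiter-Glo luminescence, with DMSO as full viability and medium alone as none.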
ALOX12 inh: inhibitors of human 12S-lipoxygenase ALOX12. P18054. purified 12hLO, xylenol orange hydroperoxide absorbance. Potency, µM (doses to about 108 µM), inactives show at the top dose activity change, negative = inhibition, most hits filed as inhibitors. actives 1.1% (n = 580,000); note: potency is the fitted concentration of half-maximal effect
Target sequence (P18054 whole entry, looked up): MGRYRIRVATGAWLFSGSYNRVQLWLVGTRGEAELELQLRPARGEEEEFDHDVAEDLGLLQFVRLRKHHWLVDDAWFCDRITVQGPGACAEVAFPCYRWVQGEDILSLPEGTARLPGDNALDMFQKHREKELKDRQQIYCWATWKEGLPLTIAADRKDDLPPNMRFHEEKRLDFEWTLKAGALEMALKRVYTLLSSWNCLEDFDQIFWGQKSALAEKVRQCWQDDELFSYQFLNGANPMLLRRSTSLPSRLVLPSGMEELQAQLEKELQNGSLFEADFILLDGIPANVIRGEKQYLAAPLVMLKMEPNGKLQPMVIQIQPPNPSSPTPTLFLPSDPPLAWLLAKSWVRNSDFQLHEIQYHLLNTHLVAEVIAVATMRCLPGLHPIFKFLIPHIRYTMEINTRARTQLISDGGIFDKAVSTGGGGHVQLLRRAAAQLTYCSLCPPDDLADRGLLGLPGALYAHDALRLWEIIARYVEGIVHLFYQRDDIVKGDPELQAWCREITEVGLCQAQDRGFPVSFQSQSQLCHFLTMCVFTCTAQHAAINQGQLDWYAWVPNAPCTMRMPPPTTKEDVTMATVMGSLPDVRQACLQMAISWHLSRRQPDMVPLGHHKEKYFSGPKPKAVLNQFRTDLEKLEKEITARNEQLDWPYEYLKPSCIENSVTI
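Hydroperoxide product was detected by ferrous iron/xylenol orange as the 573 to 405 nm absorbance ratio. Arachidonic acid at 40 uM (final) was turned over for 30 min at room temperature by 150 nM human 12hLO, pH 7.0 Hepes buffer, after 15 min compound preincubation.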
HT1080-NT tox: kills 2HG-producing HT-1080-NT fibrosarcoma cells | HT-1080-NT fibrosarcoma viability, CellTiter-Glo ATP luminescence, 48 h | Potency, µM (top dose mostly 46.1 µM), for inactives: at the highest dose activity, negative = less viability, actives largely listed as cytotoxic | AID 686970 | actives 1.6% (n = 360,000);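 note: NT is the 2HG producing partner of a matched IDH1 knockdown line; potency is the fitted concentration of half-maximal effect; 0% = DMSO-treated cells and -100% = media-only wells without cells; nearly all actives have a fitted effect of over 55% in size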
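A 48-hour cytotoxicity screen used HT-1080-NT cells plated 2 hours before compound delivery. ATP-based CellTiter-Glo luminescence measured viability, normalized to DMSO and no-cell controls.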
DT40 TDP1 CPT: growth inhibition of DT40 Tdp1-/-;hTDP1 cells with camptothecin (screen for TDP1 inhibitors); actives 12% (n = 420,000); chicken DT40 Tdp1-/-;hTDP1 cells + 20 nM CPT, ATP luminescence, 48 h; AID 686979; Potency, µM (highest dose often 46.2 µM), for inactives: at the highest dose activity change, negative = growth inhibition, usual class: inhibitors; note: potency is the fitted concentration of half-maximal effect; nearly all actives have a fitted effect of over 55% in size
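Cell growth measured by CellTiter-Glo luminescence after a minimum 48 h, 37 C compound exposure with 20 nM CPT in Tdp1-knockout DT40 cells stably expressing hTDP1, seeded 400/well; qHTS titration format.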
Active calls of the source: *; ? = inconclusive; . = not tested or not shown; [ ] = dose if it differs, or a comment. The sample as a whole holds a higher share of hits than the screen did. Unless noted, calls come from the whole dose curve; as a rule, active = well fitted curve in the direction sought with a large enough effect; inconclusive = small, poorly fitted or top-dose-only effect, or another doubt; inactive = no such curve, though single readings can be large; an effect the other way counts as inactive or inconclusive. Unless noted, % is set by controls: 0 for no effect and ±100 for the full control effect.

SMILES	TDP1 cell noCPT	IL1B secr inh	HT1080 IDH1KD tx	ALOX12 inh	HT1080-NT tox	DT40 TDP1 CPT
COc1ccc(S(=O)(=O)c2cn(C)c3cc(N4CCCCCC4)c(F)cc3c2=O)cc1	14.6µM*	.	.	-6.4%	.	18.4µM*
COc1cccc(/C=N/Nc2snc(SC)c2C#N)c1	-31.5%	0.0	?	0.0%	?	-16.7%
CCc1nc2ccc(C(=O)NC3CCN(Cc4ccccc4)CC3)cn2c1N(CC)Cc1cccc(Br)c1	11.6µM*	-102.3*	23.1µM*	-2.6%	?	14.6µM*
CCOc1ccc(C2NC(=O)NC(C)=C2C(=O)OCc2ccccc2)cc1 (stereo not drawn)	?	?	?	22.7%	?	-29.3%
O=C(c1ccccc1F)N1CCC2(CC1)C(=NC1CCCCC1)NC(=O)N2c1cccnc1	.	.	.	11.5%	.	.
CN1CCN(C(CNC(=O)Nc2ccc(Cl)cc2)c2ccc(F)cc2)CC1 (stereo not drawn)	?	?	-19.4%	?	-18.2%	?
CCOC(=O)Cc1csc(NC(=O)c2cc(-c3ccncc3)nc3ccccc23)n1	?	30.1	-9.6%	?	12.8%[9.24 µM]	16.4µM*
COc1ccc(Nc2cc(C(=O)NCCc3ccccc3)c3ccccc3n2)cc1OC	-0.7%	.	.	-19.1%	.	-4.0%
Cc1oc2cc3oc(=O)c(CCC(=O)NCCCN4CCOCC4)c(C)c3cc2c1C	?	?	-10.5%	9.5%	-10.0%	23.1µM*
CC(C)NC(=O)C[C@@H]1O[C@H](Cn2cc(CN(C)Cc3ccccc3)nn2)[C@@H](O)[C@H]1O	.	.	.	-4.8%[176 µM]	.	.
CCCOc1ccc(C(C)=O)cc1CSCCC#N	?	-0.6	-1.2%	1.0%	2.3%	?
CC(OC(=O)c1ccc(-n2cnnn2)cc1)C(=O)N1CCCc2ccccc21 (stereo not drawn)	.	.	.	-3.2%	.	.
O=C1NCCOC(=O)[C@H](Cc2ccc(F)cc2)C/C=C\C[C@H]1CC(=O)N(CCO)Cc1ccccc1	9.2µM*	6.3	3.4%	0.0%	7.2%	8.2µM*
Cc1ccc(NC(=O)C(Cc2c[nH]c3ccccc23)NC(=O)OCC(C)C)cc1 (stereo not drawn)	23.1µM*	.	.	?	.	18.4µM*
Cc1ccccc1C1CC(c2cccs2)Nc2nnnn21 (stereo not drawn)	6.51µM*	?	-10.6%	-0.6%	-1.6%	-7.1%
Cc1ccc(-c2nnc(C3CN(C(=O)c4ccccc4F)CC34CCOCC4)o2)cc1 (stereo not drawn)	.	.	.	47.1%	.	.
O=C(CCCn1c(=O)oc2ccccc21)Nc1cccc(-c2nnc3n2CCCCC3)c1	.	.	.	-23.5%	.	.
CN(C(=O)c1ccc(S(=O)(=O)c2cccc(Cl)c2)c([N+](=O)[O-])c1)C1CCCCC1	5.17µM*	-106.5*	?	-19.2%	?	3.66µM*
Cc1ccc(-c2csc(Nc3ccc(C(=O)O)cc3)[n+]2Cc2ccccc2)cc1	?	-10.7	-4.4%	-3.6%	-22.9%	-23.8%
CCOc1ccc(C(=O)N2CCC(NS(=O)(=O)c3cccs3)CC2)cc1	.	.	.	-1.3%	.	.
Cc1ccc(NC(=O)CN2C(=O)c3ccccc3Sc3ncccc32)c(C)c1	23.1µM*	.	.	-5.7%	.	23.1µM*
CCCCNC(=O)Nc1ccc(C2SCCS2)cc1	16.4µM*	.	-12.0%	0.0%	-20.5%	?
CN(Cc1ccc(F)cc1)C(=O)c1cc(-c2ccncc2)nc2ccccc12	.	.	.	23.9%	.	.
CCOC(=O)CN(Cc1ccccc1)C(C(=O)NC1CCCCC1)c1ccccc1 (stereo not drawn)	14.6µM*	.	.	-28.7%	.	20.6µM*
COc1cccc(CN2CCC(Oc3ccc(C(=O)NC4CCCC4)cc3Cl)CC2)c1	.	.	.	18.9%	.	.
SMILES	TDP1 cell noCPT	IL1B secr inh	HT1080 IDH1KD tx	ALOX12 inh	HT1080-NT tox	DT40 TDP1 CPT
O=C(CCc1ncc(-c2ccccc2F)o1)N1CCOCC1	.	.	.	-5.4%	.	.
N#Cc1ccccc1CSCCNC(=O)Nc1cccnc1	.	.	.	43.0%	.	.
O=C(c1cc(-c2ccncc2)nc2ccccc12)N1CCOCC1	-19.0%	-1.5	-2.7%	14.3%	-4.7%	0.5%
O=C(Cn1cnc2onc(-c3ccc(Cl)cc3)c2c1=O)Nc1ccc(F)cc1	?	.	.	44.7µM*	.	?
CCOC(=O)[C@H]1[C@H]2COc3ccc(Cl)cc3[C@@H]2N2C(=O)CN(Cc3ccc(Cl)cc3)C(=O)[C@@]12C	16.4µM*	-17.8	-20.8%	3.4%	0.8%	?
O=C(NCC1CC1)c1cc2c(c(-c3cccc(-c4ccccc4F)c3)n1)[C@H](CCO)N(C(=O)CC1CC1)C2	18.4µM*	0.0	?	-21.0%	23.1µM*	?
COc1cc(NC(=O)CSc2nc(-c3ccco3)cc(C(F)(F)F)n2)cc(OC)c1OC	5.17µM*	.	.	?	.	3.66µM*
Cc1onc(-c2c(F)cccc2Cl)c1C(=O)OCC(=O)N(C)c1ccccc1	0.92µM*	31.4	-0.6%	-1.5%	-3.2%	1.3µM*
CC(C)Cn1cnc2cccnc21	.	.	.	15.2%[176 µM]	.	.
O=C(CSc1nnc(-c2ccc(Br)cc2)o1)N1CCN(C(=O)c2ccco2)CC1	18.4µM*	12.8	3.2%	7.7%	3.0%	?
Cc1nc(SC(C)C(=O)NCC2CCCO2)c2cc(-c3ccccc3)sc2n1 (stereo not drawn)	14.6µM*	-63.1*	?	6.8%	-8.7%	14.6µM*
O=C(NCc1nc2ccccc2[nH]1)C1=C[C@@H](c2ccccc2)C[C@@H](OCCCCO)O1	?	2.0	-1.9%	-3.7%	-14.9%	10.2%
O=C(COC(=O)c1ccccc1O)NCCC1=CCCCC1	18.4µM*	-27.8	0.2%	3.5%	-1.9%	-2.1%
CCOc1ccc(CNc2nc3ccccc3n2CCN2CCOCC2)cc1	20.6µM*	19.0	1.3%	-16.7%	1.3%	?
COc1ccc(C(=O)N2CCCC(n3cc(-c4nc(-c5ccccc5)no4)nn3)C2)cc1OC (stereo not drawn)	.	.	.	13.8%	.	.
